Test results from PubChem BioAssay (NCATS).
Results filed as inconclusive are left out. Calls of active or inactive are those of the source. Unless noted, calls come from the whole dose curve.

Key:
[1] = Primary qHTS for inhibitors of SARS-S pseudo-typed particle cell entry (AID 1479145); settings: outcome: dose series up to 57.1 µM unless noted; note: nearly all actives have a fitted effect of over 45% in size; note: potency is the fitted concentration of half-maximal effect; for activity change, negative = inhibition: % is set by controls: 0 for no effect and ±100 for the full control effect
[2] = Primary qHTS for Huh7 cytotoxicity: counterscreen for inhibitors of MERS-S pseudotyped particle cell entry (AID 1479147); settings: outcome: dose series up to 57.1 µM unless noted; note: potency is the fitted concentration of half-maximal effect; for activity change, negative = cytotoxicity: % is set by controls: 0 for no effect and ±100 for the full control effect
[3] = Primary qHTS for Vero E6 cytotoxicity: counterscreen for inhibitors of SARS-S pseudo-typed particle cell entry (AID 1479150); settings: outcome: dose series up to 57.1 µM unless noted; for activity change, negative = cytotoxicity: % is set by controls: 0 for no effect and ±100 for the full control effect
[4] = Cytotoxicity counterscreen for inhibitors of SARS-CoV-2 cell entry (AID 1645845); settings: outcome: dose series up to 57.1 µM unless noted; note: nearly all actives have a fitted effect of over 50% in size; for activity change, negative = cytotoxicity: % is set by controls: 0 for no effect and ±100 for the full control effect
Method in brief: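 Counterscreen run in the same HEK293-ACE2 line as the pseudotyped-particle entry assay, without particles. Viability after 48 h at 37 C was read as ATP luminescence, scaled between cell-containing and cell-free wells.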

[5] = VSVG counterscreen qHTS to identify inhibitors of SARS-CoV-2 cell entry (AID 1645847); note: potency is the fitted concentration of half-maximal effect; nearly all actives have a fitted effect of over 65% in size
Method in brief: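 Entry of VSV-G pseudotyped particles into human ACE2-expressing HEK293 cells was measured by luciferase luminescence 48 h after infection, with compound added 1 h beforehand.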

[6] = Confirmatory qHTS for VERO E6 Cytotoxicity Assay: Counterscreen for SARS-CoV-2 CPE Assay (AID 1508605); note: % is set by controls: 0 for no effect and ±100 for the full control effect; nearly all actives have a fitted effect of over 60% in size
[7] = Primary qHTS to identify inhibitors of SARS-CoV-2 cell entry (AID 1645846); settings: SARS-CoV-2 pseudovirus cell entry assay, luminescence; activity change, negative = inhibition: at 57.1 µM (top of the series) unless noted; note: nearly all actives have a fitted effect of over 45% in size; note: potency is the fitted concentration of half-maximal effect
Method in brief: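 Using luciferase-reporting pseudoviruses carrying Wuhan-Hu-1 spike, the screen tracks entry into stably ACE2-expressing cells over 48 hr. Activity is expressed relative to spike particles versus particles lacking any fusion protein.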

[8] = target: Cytochrome P450 2C9 (Homo sapiens) (UniProt P11712); assay: qHTS Assay for Inhibitors and Substrates of Cytochrome P450 2C9 (AID 883; active = well fitted curve in the direction sought with a large enough effect; an effect the other way counts as inactive or inconclusive; note: potency is the fitted concentration of half-maximal effect; nearly all actives have a fitted effect of over 60% in size)
Method in brief: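 Human CYP2C9 (10nM) with Luciferin-H at 100uM (its KM) in 25mM KPO4; compound preincubated 10 min at 37C, then NADPH regeneration for 60 min at 37C. Luciferin read by luminescence after detection reagent; normalized to 57uM sulphaphenazole as full inhibition.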

[9] = target: Cytochrome P450 3A4 (Homo sapiens) (UniProt P08684); assay: qHTS Assay for Inhibitors and Substrates of Cytochrome P450 3A4 (AID 884; active = well fitted curve in the direction sought with a large enough effect; an effect the other way counts as inactive or inconclusive; note: potency is the fitted concentration of half-maximal effect; nearly all actives have a fitted effect of over 50% in size)
Method in brief: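 Luminescent readout of luciferin produced by CYP3A4 (20 nM) dealkylation of Luciferin-PPXE, 25 uM (its KM). NADPH-driven reaction ran 60 min at RT after 10 min compound preincubation; data scaled to 57 uM ketoconazole as 100% inhibition.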

[10] = target: Cytochrome P450 3A4 (Homo sapiens) (UniProt P08684); assay: qHTS Assay for Activators of Cytochrome P450 3A4 (AID 885; active = well fitted curve in the direction sought with a large enough effect; an effect the other way counts as inactive or inconclusive; note: nearly all actives have a fitted effect of over 65% in size)
Method in brief: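 Using 20nM recombinant human CYP3A4 in potassium phosphate (200mM), substrate Luciferin-PPXE at 25uM, luminescent luciferin detection followed a 60-min RT NADPH reaction; data scaled to 57 uM ketoconazole.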

[11] = target: Cytochrome P450 2D6 (Homo sapiens) (UniProt P10635); assay: qHTS Assay for Inhibitors and Substrates of Cytochrome P450 2D6 (AID 891; active = well fitted curve in the direction sought with a large enough effect; an effect the other way counts as inactive or inconclusive; note: potency is the fitted concentration of half-maximal effect; nearly all actives have a fitted effect of over 60% in size)
Method in brief: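 Luminescent read-out of luciferin formed by 5 nM human CYP2D6 demethylating 30 uM Luciferin-ME EGE (Km level) over 60 min at room temperature after NADPH regeneration addition. Data normalized to full inhibition by 1.43 uM quinidine.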

[12] = Confirmatory qHTS to identify inhibitors of SARS-CoV-2 cell entry (AID 1645844); note: potency is the fitted concentration of half-maximal effect; nearly all actives have a fitted effect of over 45% in size
Method in brief: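 HEK293-ACE2, overnight seeding; cpd 1 h, 37C/5% CO2; + SARS-CoV-2-S MLV PP (Wuhan-Hu-1, ΔC19); 48 h; Bright-Glo luminescence. Data normalised to S PP and bald PP wells.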

[13] = KB-8-5-11 P-gp reporter qHTS against the NCATS DSHEA and TCM libraries (AID 1919977; active = well fitted curve in the direction sought with a large enough effect; an effect the other way counts as inactive or inconclusive; note: 0% is about no effect)
Method in brief: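 Viability of drug-resistant KB-8-5-11 cells is measured by CellTiter-Glo luminescence following roughly 72 h treatment at 37C. Substances were titrated, with bortezomib as intraplate control.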

[14] = Inducers of the Endoplasmic Reticulum Stress Response (ERSR) in human glioma: Validation (AID 504836; active = well fitted curve in the direction sought with a large enough effect; an effect the other way counts as inactive or inconclusive; note: 0% is about no effect)
Method in brief: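 Stably transfected U87-MG glioma cells carrying a GRP78-based luciferase sensor; 16 h compound incubation. Luminescence end-point read 10 min after Bright-Glo addition at room temperature.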

[15] = Primary qHTS for inhibitors of MERS-S pseudo-typed particle cell entry (AID 1479149); settings: outcome: dose series up to 57.1 µM unless noted; note: nearly all actives have a fitted effect of over 60% in size; note: potency is the fitted concentration of half-maximal effect

Sequence of Cytochrome P450 3A4 (Homo sapiens) (P08684 whole entry, looked up): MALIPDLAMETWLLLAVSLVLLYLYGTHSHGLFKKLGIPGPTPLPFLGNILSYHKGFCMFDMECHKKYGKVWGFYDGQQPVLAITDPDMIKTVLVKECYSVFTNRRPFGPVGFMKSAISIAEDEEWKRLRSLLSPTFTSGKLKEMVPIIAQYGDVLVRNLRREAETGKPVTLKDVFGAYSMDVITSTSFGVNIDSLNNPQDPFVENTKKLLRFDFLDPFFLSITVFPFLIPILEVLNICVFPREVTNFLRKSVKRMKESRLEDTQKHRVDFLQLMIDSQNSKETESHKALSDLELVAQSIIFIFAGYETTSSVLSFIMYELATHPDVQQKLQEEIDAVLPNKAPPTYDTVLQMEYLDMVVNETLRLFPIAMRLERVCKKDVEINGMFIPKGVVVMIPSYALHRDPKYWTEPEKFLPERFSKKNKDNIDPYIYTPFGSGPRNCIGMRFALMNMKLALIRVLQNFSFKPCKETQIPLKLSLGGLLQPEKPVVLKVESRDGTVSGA
Sequence of Cytochrome P450 2C9 (Homo sapiens) (P11712 whole entry, looked up): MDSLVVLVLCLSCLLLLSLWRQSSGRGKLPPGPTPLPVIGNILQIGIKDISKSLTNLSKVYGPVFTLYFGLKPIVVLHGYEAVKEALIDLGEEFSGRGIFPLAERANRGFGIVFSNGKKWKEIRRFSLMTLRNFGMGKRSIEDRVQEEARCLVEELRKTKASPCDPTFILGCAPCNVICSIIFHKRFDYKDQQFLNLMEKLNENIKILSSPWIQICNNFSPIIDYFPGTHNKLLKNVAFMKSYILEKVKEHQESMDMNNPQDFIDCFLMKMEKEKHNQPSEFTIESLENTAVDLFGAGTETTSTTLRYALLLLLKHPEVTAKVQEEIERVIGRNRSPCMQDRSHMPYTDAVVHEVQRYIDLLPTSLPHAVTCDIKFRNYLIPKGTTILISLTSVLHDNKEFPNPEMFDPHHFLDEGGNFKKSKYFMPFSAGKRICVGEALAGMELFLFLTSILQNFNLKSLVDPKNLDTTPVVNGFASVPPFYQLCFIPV
Sequence of Cytochrome P450 2D6 (Homo sapiens) (P10635 whole entry, looked up): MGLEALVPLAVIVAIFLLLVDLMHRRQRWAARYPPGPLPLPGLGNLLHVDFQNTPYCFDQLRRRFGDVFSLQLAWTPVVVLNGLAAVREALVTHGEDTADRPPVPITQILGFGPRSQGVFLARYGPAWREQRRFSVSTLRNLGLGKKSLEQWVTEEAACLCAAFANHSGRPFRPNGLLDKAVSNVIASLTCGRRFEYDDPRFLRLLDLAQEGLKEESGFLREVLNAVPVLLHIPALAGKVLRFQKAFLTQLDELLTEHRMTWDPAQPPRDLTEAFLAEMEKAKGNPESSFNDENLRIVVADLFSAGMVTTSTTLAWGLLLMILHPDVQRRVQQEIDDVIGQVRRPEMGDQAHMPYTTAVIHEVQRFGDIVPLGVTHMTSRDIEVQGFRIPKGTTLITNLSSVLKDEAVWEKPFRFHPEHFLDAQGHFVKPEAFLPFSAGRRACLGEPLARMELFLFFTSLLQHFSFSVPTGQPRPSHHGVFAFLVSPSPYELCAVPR

CC(C)(O)CNc1nc(Nc2ccnc(C(F)(F)F)c2)nc(-c2cccc(C(F)(F)F)n2)n1
inactive: Potency [1] | Potency [2] | Potency [3] | Potency [4]

C[C@H]1C[C@H]2[C@H]3CCC4=CC(=O)C=C[C@]4(C)[C@@]3(F)[C@@H](O)C[C@]2(C)[C@@]1(OC(=O)c1ccccc1)C(=O)CO
inactive: Potency [1] | Potency [2] | Potency [3] | Potency [4]

CC(C)c1nc(CN(C)C(=O)N[C@@H](CCN2CCOCC2)C(=O)N[C@H](CC[C@H](Cc2ccccc2)NC(=O)OCc2cncs2)Cc2ccccc2)cs1
active: Potency [5] 21.5 µM
inactive: Potency [1] | Potency [2] | Potency [3] | Potency [4]

CN(C)CC/C=C1\c2ccccc2CSc2ccccc21
inactive: Potency [2] | Potency [3] | Potency [6]
active: Potency [1] 20 µM | Potency [7] 20 µM

CC1(COc2ccc(N3CCC(Oc4ccc(OC(F)(F)F)cc4)CC3)cc2)Cn2cc([N+](=O)[O-])nc2O1 (stereo unspecified)
inactive: Potency [1] | Potency [2] | Potency [3] | Potency [4]

C=C1/C(=C/C=C2\CCC[C@]3(C)[C@@H]([C@H](C)CCCC(O)(C(F)(F)F)C(F)(F)F)CC[C@@H]23)C[C@@H](O)C[C@@H]1O
inactive: Potency [1] | Potency [2] | Potency [3]

C=C1/C(=C\C=C2/CCC[C@]3(C)[C@@H]([C@H](C)CCCC(C)(C)O)CC[C@@H]23)C[C@@H](O)C[C@@H]1O
inactive: Potency [1] | Potency [2] | Potency [3] | Potency [4]

CCOc1ccc2c(c1)C(C)=CC(C)(C)N2
active: Potency [8] 2 µM | Potency [9] 15.8 µM | Potency [11] 2.51 µM | Potency [12] 31.2 µM | Potency [5] 55.5 µM
inactive: Potency [10] | Potency [1] | Potency [2] | Potency [3] | Potency [4]

C=C[C@]1(C)C[C@@H](OC(=O)CSCCN(CC)CC)[C@]2(C)[C@H](C)CC[C@]3(CCC(=O)[C@H]32)[C@@H](C)[C@@H]1O
active: Potency [1] 20 µM | Potency [12] 3.04 µM | Potency [5] 15.2 µM
inactive: Potency [2] | Potency [3] | Potency [4]

C=C1CC[C@H](O)C/C1=C\C=C1/CCC[C@]2(C)[C@@H]([C@H](C)CCCC(C)C)CC[C@@H]12
active: Potency [5] 24.1 µM
inactive: Potency [1] | Potency [2] | Potency [13]

Cc1cc(N)c2ccccc2[n+]1CCCCCCCCCC[n+]1c(C)cc(N)c2ccccc21
inactive: outcome [14] | activity change, negative = inhibition [1] -2.83% [at 11.4 µM] | activity change, negative = cytotoxicity [2] 1.39% [at 11.4 µM] | activity change, negative = cytotoxicity [3] -0.518% [at 11.4 µM] | activity change, negative = cytotoxicity [4] -25.1% [at 11.3 µM]

CC[C@H]1OC(=O)[C@H](C)[C@@H](O[C@H]2C[C@@](C)(OC)[C@@H](O)[C@H](C)O2)[C@H](C)[C@@H](O[C@@H]2O[C@H](C)C[C@H](N(C)C)[C@H]2O)[C@](C)(OC)C[C@@H](C)C(=O)[C@H](C)[C@@H](O)[C@]1(C)O
-13%: activity change, negative = inhibition [7]
inactive: Potency [1] | Potency [2] | Potency [3] | Potency [4]

CC[C@@]1(O)C(=O)OCc2c1cc1n(c2=O)Cc2c-1nc1cc(F)c(C)c3c1c2[C@@H](N)CC3
-94.1%: activity change, negative = inhibition [7]
inactive: Potency [1] | Potency [2]

N#Cc1c(N2C[C@@H]3NCCO[C@H]3C2)c(F)cc2c(=O)c(C(=O)O)cn(C3CC3)c12
inactive: Potency [1] | Potency [2] | Potency [3] | Potency [4]

O=C(O)CC(O)CC(O)/C=C/c1c(C2CC2)nc2ccccc2c1-c1ccc(F)cc1 (stereo unspecified)
inactive: Potency [1] | Potency [2] | Potency [15] | Potency [4] | Potency [7]

Cc1c(OCC(F)(F)F)ccnc1C[S@@](=O)c1nc2ccccc2[nH]1
inactive: Potency [1] | Potency [2] | Potency [3]

CCCCCCCCCCCC[n+]1ccc2ccccc2c1
inactive: Potency [2]
active: Potency [1] 2.82 µM | Potency [15] 5.62 µM | Potency [7] 3.16 µM

CCN(CC)CCOC(=O)c1ccc(N)cc1Cl
inactive: Potency [1] | Potency [2] | Potency [3] | Potency [4]

CC1(C)C(/C=C/C=C/C=C/C=C2/N(CCCCS(=O)(=O)O)c3ccc4ccccc4c3C2(C)C)=[N+](CCCCS(=O)(=O)[O-])c2ccc3ccccc3c21
inactive: Potency [1] | Potency [2] | Potency [3] | Potency [4]

CC(C)OC(=O)CCC/C=C\C[C@@H]1[C@@H](/C=C/[C@@H](O)COc2cccc(C(F)(F)F)c2)[C@H](O)C[C@@H]1O
active: Potency [12] 21.5 µM | Potency [7] 14.1 µM | Potency [5] 10.8 µM
inactive: Potency [1] | Potency [2] | Potency [3]

C=C(NC(=O)C(=C)NC(=O)c1csc(C2=N[C@H]3c4csc(n4)[C@H]4NC(=O)c5csc(n5)[C@H]([C@@](C)(O)[C@@H](C)O)NC(=O)[C@H]5CSC(=N5)C(=CC)NC(=O)[C@H]([C@@H](C)O)NC(=O)c5csc(n5)[C@]3(CC2)NC(=O)[C@H](C)NC(=O)C(=C)NC(=O)[C@H](C)NC(=O)[C@H](C(C)CC)N[C@@H]2C=Cc3c([C@H](C)O)cc(nc3[C@H]2O)C(=O)O[C@@H]4C)n1)C(N)=O (stereo partly specified)
active: Potency [2] 20 µM | Potency [5] 1.71 µM
inactive: Potency [1] | Potency [3]
